Source: PubChem
HPGD inh: blocks human HPGD enzyme activity | P15428 | purified HPGD, NADH fluorescence kinetic, PGE2 substrate | Potency, µM, for the others: at the highest dose activity change, negative = inhibition, most hits filed as inhibitors | 150,000 tested, 4.3% active | AID 894; active = well fitted inhibition curve with a large enough effect, not every such curve was filed as active; inconclusive = small, poorly fitted or top-dose-only effect, or another doubt; inactive = no such curve, though single readings can be large or run the other way; also: potency is read from the fitted curve at half-maximal effect; % is scaled to controls: 0 for no effect and ±100 for the full control effect
Target sequence (P15428 whole entry, looked up): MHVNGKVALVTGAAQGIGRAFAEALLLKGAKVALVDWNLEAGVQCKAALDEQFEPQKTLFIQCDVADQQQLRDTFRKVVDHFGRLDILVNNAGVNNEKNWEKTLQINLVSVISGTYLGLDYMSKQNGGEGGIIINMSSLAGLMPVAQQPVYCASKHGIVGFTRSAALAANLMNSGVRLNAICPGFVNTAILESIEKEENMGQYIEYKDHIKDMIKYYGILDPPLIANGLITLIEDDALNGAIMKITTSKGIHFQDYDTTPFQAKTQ
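NADH formation kinetics: reaction with 30 uM PGE2 and 1 mM NAD+ (final), 20 nM enzyme, Tris-HCl pH 8 with Tween 20, after 15 min compound preincubation at room temperature. Fluorescence change, last versus first of five reads.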
ALDH1A1 block: inhibitors of human aldehyde dehydrogenase 1A1 | P00352 | Purified ALDH1A1, NADH fluorescence, propionaldehyde substrate | Potency, µM (titrated, usually from 75.3 µM), without a hit: top-dose activity, negative = inhibition, hits mostly inhibitors | 220,000 tested, 7.3% active | AID 1030; active = well fitted inhibition curve with a large enough effect, not every such curve was filed as active; inconclusive = small, poorly fitted or top-dose-only effect, or another doubt; inactive = no such curve, though single readings can be large or run the other way;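 also: potency is read from the fitted curve at half-maximal effect; plate controls were no enzyme wells and a reference inhibitor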
IMPase Li inh: IMPase inhibition in cells with lithium potentiation; CHO-M1 cells, IP1 TR-FRET (IP-One), carbachol + lithium; Potency, µM (doses to about 59.4 µM), for inactives: top-dose activity, negative = IMPase inhibition, most hits filed as inhibitors; 210,000 tested, 0.35% active;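 also: IP1 builds up when IMPase is blocked and the TR-FRET signal falls; potency is read from the fitted curve at half-maximal effect; plate controls were basal vehicle for no effect and high inhibitor control for full effect; nearly all actives have a fitted effect of over 50% in size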
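Lithium-sensitised IP1 accumulation assay; M1-expressing CHO cells treated 30 min at 37C with compound. Competitive antibody detection by time-resolved FRET followed a 10 min room-temperature lysis step.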
IMPase inh: IMPase inhibition in cells | CHO-M1 cells, IP1 accumulation, HTRF TR-FRET ratio | inhibition (IP1 accumulation), % at 46.1 µM | 120,000 tested, under 10 active; active = well fitted curve in the direction sought with a large enough effect in the signal ratio, not every such curve was filed as active; inconclusive = small, poorly fitted or top-dose-only effect, or a change in a side signal; inactive = no such curve, though single readings can be large or run the other way; the % refers to the signal ratio;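 also: cells stimulated with carbachol in lithium chloride buffer; plate controls were DMSO basal wells for no effect and reference inhibitor wells for full effect; higher means more IMPase inhibition seen as more IP1 and lower FRET ratio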
Target sequence (P97697 whole entry, looked up): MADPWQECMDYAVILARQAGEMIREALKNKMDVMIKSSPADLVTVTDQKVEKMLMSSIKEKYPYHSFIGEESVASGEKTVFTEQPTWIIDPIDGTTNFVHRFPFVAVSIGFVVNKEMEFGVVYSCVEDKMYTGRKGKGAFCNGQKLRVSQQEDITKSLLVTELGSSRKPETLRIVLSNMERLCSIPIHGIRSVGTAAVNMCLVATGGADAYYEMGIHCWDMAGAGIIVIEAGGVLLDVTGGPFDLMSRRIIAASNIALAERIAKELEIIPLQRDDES
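Carbachol-driven Gq signalling in CHO-M1 cells (2000/well) generates IP1. Compounds that block IMPase raise IP1 and so reduce the FRET signal from Eu-anti-IP1 and d2-IP1 after a 10 min room-temperature lysis.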
HTT ATP protect: Huntington cell model cytoprotection by ATP luminescence | PC12 HTT-Q103 induced, cytoprotection, ATP luminescence, 40 h | Potency, µM (titrated, usually from 56.4 µM), without a hit: cytoprotection (ATP increase), most hits filed as activators | 230,000 tested, 0.14% active; also: potency is read from the fitted curve at half-maximal effect; % of control where 0% means no effect; nearly all actives have a fitted effect of over 45% in size
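Huntington model: PC12 line, ecdysone-inducible HTTQ103 exon1–GFP, tebufenozide 100 nM. Test articles in a dose series. Endpoint luminescence from cellular ATP.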
HTT aggregate: reduces HttQ103-GFP aggregates in PC12 cells | Potency, µM (series often up to 46.1 µM), without a hit: top-dose activity change, negative = inhibition, most hits filed as inhibitors | PC12 HttQ103-GFP aggregates, Acumen cytometry, 40 h | 220,000 tested, 1.1% active; also: potency is read from the fitted curve at half-maximal effect; % is scaled to controls: 0 for no effect and ±100 for the full control effect; nearly all actives have a fitted effect of over 60% in size
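Aggregates are detected as GFP objects 1–25 µm with signal 6 STDEV over background in lysates of induced PC12 cells. These carry Huntingtin exon 1 with 103 glutamines fused to GFP under an ecdysone promoter; compounds titrated.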
* marks the source's active call; other numbers are inactive results; ? = inconclusive; / = no result shown; [ ] = dose if it differs, or a comment. Compounds with a hit are over-represented: about 9.4% of the library has one in this group of screens. Unless noted, calls follow the shape of the dose curve; as a rule, active = well fitted curve in the direction sought with a large enough effect; inconclusive = small, poorly fitted or top-dose-only effect, or another doubt; inactive = no such curve, though single readings can be large; an effect the other way counts as inactive or inconclusive.

SMILES	HPGD inh	ALDH1A1 block	IMPase Li inh	IMPase inh	HTT ATP protect	HTT aggregate
O=C1CC(c2ccco2)Cc2c1cnn2-c1nc2ccccc2s1 (centres undefined)	-14%	?	13µM*	/	5%[10 µM]	8%
COc1ccccc1/C=C\C(=O)OC[C@@H]1CCCN2CCCC[C@H]12	-23%	?	15%	/	8%	/
O=C(NNC(=S)NCc1ccc(Cl)cc1)c1ccc(Br)o1	/	-1%	2%	/	5%[10 µM]	-5%[9.22 µM]
O=C1C2=CC[C@H]3C(=O)N(C[C@@H]4CCCO4)C(=O)[C@@H]3[C@@H]2[C@H](O)[C@@H]2O[C@H]12	/	?	/	/	1.4µM*	/
CC(C)[C@@H](OCc1ccccc1)[C@H](C)CO/N=C1/[C@H]2OC2[C@@H](O)[C@H]2[C@H]1CCn1c(=O)n(-c3ccccc3)c(=O)n12 (some centres undefined)	/	-11%[13.5 µM]	/	/	29%[10 µM]	/
CCN(CC)CCn1c(-c2ccccc2)nc2c(NCCOC)nc(C)nc21	?	?	3%	/	5%	/
CCCNC(=O)NS(=O)(=O)c1ccc(Cl)cc1	-6%	-5%	3%	0	?	-12%
CCN(CC)Cc1c(O)ccc2c(=O)c(-c3ccc4c(c3)OCCO4)coc12	?	?	12%	1	12%[10 µM]	11µM*
CCCCCOc1ccc(/C=C/C(=O)Nc2sc3c(c2C(=O)OCC)CCC3)cc1OC	/	/	/	-2	/	/
O=C(Nc1cccc(Oc2ccc3c(c2)C(=O)NC3=O)c1)c1ccco1	20µM*	5%	22%[38.3 µM]	3[1.84 µM]	-4%	-16%
CC(C)(C)NC(=O)CSc1nc2ccc(NC(=O)CSc3nnnn3Cc3ccccc3)cc2s1	8.9µM*	4µM*	18%[38.3 µM]	8	2%[10 µM]	?
CCOc1cc(/C=C2/C(=O)ON=C2C)ccc1OCc1ccccc1	/	-6%	24%	/	14%[10 µM]	16%[9.22 µM]
COc1ccccc1C1C([N+](=O)[O-])=CC([N+](=O)[O-])=CN1C (centres undefined)	-10%	13µM*	4%	/	/	20%
CCN(CC(=O)Nc1c(F)cccc1F)C(=O)CCc1ccc(OC)cc1	/	14µM*	4%	/	-15%	5%
CCC(CC)NC(=O)COC(=O)c1ccc(NS(=O)(=O)c2ccc3c(c2)OCCO3)cc1	25µM*	?	20%[38.3 µM]	-8	9%	-3%
CCOC(=O)c1sc(NC(=O)c2ccc(C)o2)nc1C	20µM*	-11%	-8%[38.3 µM]	8	-107%	-12%
CCOc1ccc(C(=O)Nc2cc(-c3nc4ccccc4o3)ccc2C)cc1Cl	/	/	/	3	/	/
O=c1cc(N2CCCCC2)c(-c2ccccc2)nn1Cc1ccccc1	/	16µM*	8%	/	-20%[10 µM]	-19%
Cc1nn(-c2ccccc2)c(Cl)c1/C=N/Nc1ccc(S(=O)(=O)Nc2ccccc2C(=O)O)cc1[N+](=O)[O-]	16µM*	?	10%[38.3 µM]	-1	-36%	-7%
N#C/C(=C\c1ccc(O)c(O)c1)C(=O)NCCc1ccccc1	25µM*	?	41%	16	-31%[1.9 µM]	/
Cc1nn(-c2ccccc2)c2c1C1(C(=O)N(C(C)C)c3ccccc31)C(C#N)=C(N)O2 (centres undefined)	-6%	1.1µM*	38%[38.3 µM]	6	1%	17%
O=CC(=O)c1ccccc1	-8%	2.8µM*	15%	/	-30%	/
Cc1ccccc1NC(=S)N(Cc1ccccc1)Cc1cccnc1	/	6%	5%	/	-30%	2%
O=C(COC(=O)c1cccc(C(F)(F)F)c1)NCc1ccccc1	-2%	8%	-6%	/	/	8%
O=C1/C(=C/c2cccnc2)Oc2cc(OS(=O)(=O)c3ccccc3)ccc21	?	3.2µM*	46%[38.3 µM]	7	-9%	-25%
SMILES	HPGD inh	ALDH1A1 block	IMPase Li inh	IMPase inh	HTT ATP protect	HTT aggregate
COc1ccccc1-n1c(SCC(=O)NCc2ccc3c(c2)OCO3)nc2cc([N+](=O)[O-])ccc21	-18%	1.1µM*	14%	/	-3%[10 µM]	8%
C/C(=N\NC(=O)c1ccc(N/N=C(\C)c2ccc(O)cc2)cc1)c1ccc(O)cc1	/	?	/	/	-11%[10 µM]	1%[9.22 µM]
Cc1ccccc1OCc1nc2ccccc2n1Cc1ccccc1Cl	/	/	/	6	/	/
CCCCC/C=C\C/C=C\C/C=C\CCCCC(N)=O	-7%	7%	2%	/	24%	/
COc1ccc(C2C(C(=O)Nc3cccnc3)=C(C)Nc3nc(-c4ccccc4)nn32)cc1OC (centres undefined)	/	/	/	1	/	/
NCCCCCCNS(=O)(=O)c1ccc2c(Cl)cccc2c1	0%	?	19%	-3	-54%[1.9 µM]	/
O=C(O)CCC(=O)N1CCc2cc(S(=O)(=O)NC3CCCC3)ccc21	13µM*	8%	3%[38.3 µM]	-6	-18%	1%
CC(=O)O[C@@H]1CC[C@]2(C)C(=C[C@@H]([C@@H]3C=C4C[C@@H](OC(C)=O)CC[C@]4(C)C4=C3[C@H]3C[C@@H]5O[C@@]6(CC[C@H](C)CO6)[C@@H](C)[C@@H]5[C@@]3(C)CC4)C3=C2CC[C@@]2(C)[C@H]4[C@@H](C)[C@]5(CC[C@H](C)CO5)O[C@@H]4C[C@H]32)C1	-5%	?	0%	/	-11%[10 µM]	/
O=C(CN1CCCC1)Nc1ccc(F)cc1	/	25µM*	3%	/	3%[10 µM]	27%[9.22 µM]
Cc1ccsc1C1Nc2ccccc2C(=O)N1O (centres undefined)	18µM*	-9%	-3%	/	/	?
CCCCC(C)n1[nH]c(=O)c2c(C)cc(C)nc21 (centres undefined)	/	/	/	/	33%[10 µM]	12%[9.22 µM]
O=S(=O)(/N=C(\[O-])C[n+]1ccccc1)c1ccc(Cl)cc1	/	/	/	/	12%[10 µM]	-6%[9.22 µM]
CCCCOc1cccc(C(=O)NC(=S)Nc2cccc(C(F)(F)F)c2)c1	-21%	8.9µM*	3%	/	13%[10 µM]	?
CCO/C=C/C(O)(CNC(=O)c1ccc(C(C)(C)C)cc1)C(F)(F)F (centres undefined)	25µM*	-7%	-1%	/	-52%[10 µM]	9%
CCOc1cc(C=O)cc(Br)c1OCC(N)=O	/	7.9µM*	0%	/	-23%	5%
Cc1cc(NC(=O)CSc2ncn(-c3ccccc3)n2)no1	-1%	?	-1%[38.3 µM]	-12	-11%	7%
Cc1cccc(NC(=O)CSc2ncc(-c3ccc(Br)cc3)[nH]2)c1	/	/	/	0	/	/
CCOC(=O)CSc1nc2sc3c(c2c(=O)[nH]1)CCCC3	16µM*	0%	-11%[38.3 µM]	-1	-4%	-23%
COCCNc1nc2c(c(=O)n(C)c(=O)n2C)n1Cc1c(F)cccc1Cl	/	/	/	6	/	/
CC(=O)Nc1cccc(NC(=O)C2CC3CCC2C3)c1 (centres undefined)	-29%	2%	7%[38.3 µM]	9	-33%	5%
CCOc1ccc2nc(NC(=S)N(C)C)sc2c1	14µM*	25µM*	23%[38.3 µM]	12	-51%	-18%
